Compound activity from PubChem.
TDP1 cell CPT: DT40-hTDP1 cell growth loss with CPT. Potency, µM (series often up to 46.2 µM), inactives show at the top dose activity change, negative = growth inhibition, actives largely listed as inhibitors. chicken DT40 Tdp1-/-;hTDP1 cells + 20 nM CPT, ATP luminescence, 48 h. 420,000 tested, 12% active; further: potency means the concentration at half of the fitted maximal effect; nearly all actives have a fitted effect of over 55% in size
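Cell growth measured by CellTiter-Glo luminescence after a minimum 48 h, 37 C compound exposure with 20 nM CPT in Tdp1-knockout DT40 cells stably expressing hTDP1, seeded 400/well; qHTS titration format.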
VP16 counter: counter-screen for ROR gamma inhibitors: Gal4-VP16 reporter; Drosophila S2 Gal4-VP16 UAS-luciferase, luminescence, 20 h; Potency, µM (titrated, usually from 53.6 µM), inactives show at the top dose activity, negative = inhibition, hits mostly inhibitors; 310,000 tested, 3.5% active; AID 2546;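 further: Gal4-VP16 expression switched on by copper sulfate through the metallothionein promoter; potency means the concentration at half of the fitted maximal effect; nearly all actives have a fitted effect of over 50% in size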
RORg inh: ROR gamma (mouse) transcription inhibition | 310,000 tested, 5.4% active | Potency, µM (highest dose often 53.6 µM), without a hit: at the top dose activity change, negative = inhibition, usual class: inhibitors | Drosophila S2 Gal4-RORgamma UAS-luciferase reporter, 20 h | P51450; further: potency means the concentration at half of the fitted maximal effect; nearly all actives have a fitted effect of over 60% in size
Target sequence (P51450 whole entry, looked up, the tested form may be a part): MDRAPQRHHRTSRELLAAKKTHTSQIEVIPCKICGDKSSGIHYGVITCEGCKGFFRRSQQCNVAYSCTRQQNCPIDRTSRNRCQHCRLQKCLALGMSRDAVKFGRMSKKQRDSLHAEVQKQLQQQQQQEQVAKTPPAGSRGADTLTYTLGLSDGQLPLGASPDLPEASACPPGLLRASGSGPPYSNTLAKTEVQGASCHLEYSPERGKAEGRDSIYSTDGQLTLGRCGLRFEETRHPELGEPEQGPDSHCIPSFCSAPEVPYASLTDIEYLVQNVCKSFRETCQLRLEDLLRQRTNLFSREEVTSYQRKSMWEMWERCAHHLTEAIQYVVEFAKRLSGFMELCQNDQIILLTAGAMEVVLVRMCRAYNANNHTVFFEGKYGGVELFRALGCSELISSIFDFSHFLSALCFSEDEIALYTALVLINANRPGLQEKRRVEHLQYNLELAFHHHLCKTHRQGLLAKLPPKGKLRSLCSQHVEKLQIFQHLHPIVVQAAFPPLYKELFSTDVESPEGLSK
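Drosophila S2 cells stably expressing Gal4-DBD/mouse RORγ fusion under metallothionein promoter plus UAS-luciferase; compound 1 h, then 700 uM CuSO4 induction for 20 h at ambient temperature; inhibition read as reduced luminescence.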
TDP1 cell noCPT: qHTS for Inhibitors of human tyrosyl-DNA phosphodiesterase 1 (TDP1): qHTS in cells in absence of CPT | Potency, µM (doses to about 46.2 µM), inactives show at the top dose activity change, negative = growth inhibition, actives largely listed as inhibitors | DT40 Tdp1-/- hTDP1 cells, no CPT, ATP luminescence, 48 h | AID 686978, 2013 | 420,000 tested, 15% active; further: potency means the concentration at half of the fitted maximal effect; nearly all actives have a fitted effect of over 55% in size
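Seeded 400 DT40-hTDP1 cells/well (vehicle DMSO, no 20 nM CPT); pinned compounds; ≥48 hr at 37 °C; CellTiter-Glo luminescence as viability measure.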
ELG1 DNA repair: ELG1-dependent DNA repair inhibition; HEK293T ELG1-luciferase reporter, luminescence, 16 h; DNA damage induced by 5-fluorouridine; Potency, µM (series often up to 46.1 µM), inactives show at the highest dose activity change, negative = inhibition, usual class: inhibitors; 330,000 tested, 2.3% active; AID 504467; further: potency means the concentration at half of the fitted maximal effect; nearly all actives have a fitted effect of over 55% in size
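Cells (2,000 per well) received 5-fluorouridine plus test compound or DMSO and were incubated 16 hr at 37 °C, 5% CO2. Luciferase activity was read by luminescence 30 min after ONE-Glo addition; signal suppression marked inhibition of damage-induced ELG1 function.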
IL1B secr inh: inhibitors of inflammasome signaling (IL-1 beta secretion); THP-1 LPS/ATP IL-1B secretion, AlphaLISA, 16 h; stronger effect = lower value; 360,000 tested, 4.7% active; activity change, % at 57.5 µM; in the data active means activity change below about -50%; inconclusive means mostly about -30% to -49%
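THP-1 cells pretreated 1 hr with compounds (up to 57.5 uM final), then stimulated with LPS (250 ng/mL final) plus ATP (1.25 mM final); secreted IL-1B measured by AlphaLISA after 16 hr, decreased signal indicating inhibition.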
* marks the source's active call; other numbers are inactive results; ? = inconclusive; . = no result shown; [ ] = remark or other dose. The list is not random: actives were taken first. Their share in the collection is about 21%. Unless noted, the call rests on the fitted dose curve; in most records, active means well fitted curve in the direction sought with a large enough effect; inconclusive means small, poorly fitted or top-dose-only effect, or another doubt; inactive means no such curve, though single readings can be large; an effect the other way counts as inactive or inconclusive. On the % scale 0 is the no-effect control and ±100 the full control effect.

SMILES	TDP1 cell CPT	VP16 counter	RORg inh	TDP1 cell noCPT	ELG1 DNA repair	IL1B secr inh
CN(C)c1ccc(C(CNC(=O)c2ccc(C(C)(C)C)cc2)N2CCOCC2)cc1 (stereo not drawn)	16µM*	.	.	21µM*	.	.
CCn1c(=O)c2c(nc3n2CCCN3Cc2ccccc2)n(C)c1=O	-27%	-7%	14%	?	?	-12
O=C(CCC(=O)Nc1ccc(Cl)cc1)N/N=C/c1ccc2c(c1)OCO2	-16%	14µM*	-14%	-16%	?	-13
CN(C1CCCCC1)S(=O)(=O)c1ccc(S(=O)(=O)N2CCN(C(=O)c3ccccc3F)CC2)cc1	?	-1%	0%	?	18µM*	?
CC(C)C[C@H](NC(=O)[C@H](CC(C)C)NC(=O)[C@H](Cc1ccccc1)NC(=O)[C@@H](N)CO)C(=O)N[C@@H](CCCNC(=N)N)C(=O)N[C@@H](CC(N)=O)C(=O)N1CCC[C@H]1C(=O)N[C@@H](CC(N)=O)C(=O)N[C@@H](CC(=O)O)C(=O)N[C@@H](CCCCN)C(=O)N[C@@H](Cc1ccc(O)cc1)C(=O)N[C@@H](CCC(=O)O)C(=O)N1CCC[C@H]1C(=O)N[C@@H](Cc1ccccc1)C(=O)O	.	-4%	13%	.	.	.
CCn1c(SCC(=O)Nc2ccc(C(C)=O)cc2)nc2nc3c(cc2c1=O)CCCC3	?	?	?	?	?	-55*
O=C(Nc1ccccc1)Nc1ccc2snnc2c1	?	?	?	18µM*	?	-19
Cc1nc(SCc2nc3ccc(C(F)(F)F)cc3[nH]2)c2oc3ccccc3c2n1	.	.	.	.	0%	.
CCOC(=O)CNC(=O)O[C@@H]1C(=O)c2cc(Br)ccc2O[C@H]1c1cccc(OC)c1	.	-21%	-8%	.	.	.
CCC(C)(C)C1CCc2[nH]nc(C(=O)NC3CCCC3)c2C1 (stereo not drawn)	16µM*	.	.	?	-8%	?
O=C(CN1CCN(Cc2ccccc2)CC1)Nc1ccc(Cl)cc1	10%	-5%	3%	-14%	-12%	-1
Cn1c(=O)c2c(nc(CN3CCCCC3)n2Cc2c(F)cccc2Cl)n(C)c1=O	?	2%	-20%	23µM*	3%	12
Cc1cc(NC(=O)CN(c2cccc(C)c2C)S(=O)(=O)c2ccccc2)ccc1Br	18µM*	.	.	16µM*	.	.
COc1ccc(-n2ccn(Cc3ccccc3Cl)c(=O)c2=O)cc1OC	8%	.	.	-18%	.	.
O=C(NCCCN1CCN(c2cccc(Cl)c2)CC1)c1sc2ncccc2c1-n1cccc1	?	.	.	23µM*	.	.
Cc1cn([C@H]2C[C@H](O)[C@@H](CCC(=O)NCc3ccco3)O2)c(=O)[nH]c1=O	-4%	.	.	-19%	.	0
Cc1ccc(C(=O)Nc2ccccc2Sc2ccccc2)cc1	7%	20%	9%	-3%	?	25
Cc1ccc(Oc2cc(NC(=O)CCCn3nc([N+](=O)[O-])c(Cl)c3C)cc([N+](=O)[O-])c2)cc1	21µM*	-11%	?	23µM*	?	38
NC(=O)c1ccccc1NC(=O)/C=C/c1ccc(Cl)cc1	?	5%[0.365 µM]	-2%	16µM*	?	-14
O=C(CCl)N(Cc1ccccc1)c1ccccc1	5.2µM*	?	11µM*	5.8µM*	-25%	-96*
CCCCNC(=O)C(=O)Nc1ccc2c(c1)N(S(=O)(=O)c1cccs1)CCC2	2.6µM*	.	.	1.8µM*	.	35
CN(C)c1ccc(/C=C/c2nc3ccccc3s2)cc1	16µM*	4µM*	0.32µM*	0.1µM*	-26%	-25
COc1ccc(C(=O)Nc2ccc(SC(F)F)cc2)cc1	-30%	0%	?	?	?	31
CS(=O)(=O)N1CCN(c2ccccc2NC(=O)c2cccc3ccccc23)CC1	0%	-11%	20%	-13%	-30%	-8
COc1ccc(C(=O)NC2CCN(CC(=O)NCc3ccccc3)CC2)cc1	-7%	7%	-2%	-13%	-3%	-1
COc1ccc(NC(=O)CC2Oc3ccc(C)cc3NC2=O)cc1Cl (stereo not drawn)	-5%	.	.	-23%	.	.
COc1ccc(NC(=O)Cn2nc3c(cc2=O)CCCC3)cc1Cl	-15%	.	.	-18%	.	.
